GRIN3A LBD mod = NR3A (human) ligand-binding domain modulation | Tm shift relative to glycine control, % at 25 µM | AID 1259313 | NR3A LBD differential scanning fluorimetry, Tm shift; 0% = protein alone, 100% = glycine-bound protein | 340,000 compounds, 2.5% hits;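 active = melting temperature shift of at least 10% of the positive control shift, at one fixed dose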
FAS-TE inh = blocks the thioesterase domain of human fatty acid synthase; 360,000 compounds, 0.67% hits; recombinant FAS-TE, OMFH fluorogenic substrate, fluorescence endpoint; AID 602261; inhibition, % at 15 µM; P49327;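 active = compounds whose normalised, plate-corrected inhibition of enzyme fluorescence in the single-dose primary screen is 50% or more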;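 note: 0% = DMSO with enzyme and 100% = substrate without enzyme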
sPLA2-III inh = Inhibits HGIII-sPLA2 liposome hydrolysis, primary screen. Q9NZ20. QFRET BODIPY PC-A2 liposome hydrolysis, fluorescence. inhibition, % at 12.2 µM. 370,000 compounds, 0.56% hits. AID 743126;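 active = inhibition above mean plus 3 SD of compounds lying within the high and low control bounds, cut at about 19% in these data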;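 note: 0% = median of test compound wells and 100% = no enzyme DMSO wells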
ADAM17 inh = inhibits human ADAM17. P78536. recombinant ADAM17, EDANS/DABCYL FRET peptide cleavage. inhibition, % at 6.95 µM. 370,000 compounds, 0.83% hits;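 active = inhibition above the mean of compounds lying between control limits plus 3 SD, set per campaign, cut at about 8.5% in these data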;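 note: 0% = DMSO-only wells as the low control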
ADAM10 inh = inhibits human ADAM10; inhibition, % at 7 µM; O14672; recombinant ADAM10, EDANS/DABCYL FRET peptide cleavage, 3 h; 370,000 compounds, 0.62% hits;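 active = inhibition above a per-campaign cutoff equal to the mean of compounds falling between control-based bounds plus 3 SD, cut at about 20% in these data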;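 note: 0% = DMSO wells while the 100% control is not disclosed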
Target sequence (O14672 214-748 limits assumed): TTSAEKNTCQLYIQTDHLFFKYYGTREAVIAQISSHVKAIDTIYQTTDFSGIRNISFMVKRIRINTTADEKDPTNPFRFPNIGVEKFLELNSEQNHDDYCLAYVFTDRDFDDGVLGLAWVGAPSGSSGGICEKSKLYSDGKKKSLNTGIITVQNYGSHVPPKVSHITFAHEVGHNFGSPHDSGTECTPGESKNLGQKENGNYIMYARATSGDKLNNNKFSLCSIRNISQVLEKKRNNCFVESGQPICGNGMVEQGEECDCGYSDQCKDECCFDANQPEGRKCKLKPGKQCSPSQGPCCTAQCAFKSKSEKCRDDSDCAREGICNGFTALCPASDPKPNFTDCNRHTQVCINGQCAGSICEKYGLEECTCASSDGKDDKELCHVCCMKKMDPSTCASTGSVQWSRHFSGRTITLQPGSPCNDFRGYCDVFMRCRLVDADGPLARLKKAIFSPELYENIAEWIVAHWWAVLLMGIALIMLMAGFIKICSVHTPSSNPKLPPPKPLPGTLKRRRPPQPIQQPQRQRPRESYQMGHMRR
The depositor's hits bear a star; i = inactive; · = no result given. Sampled rows, rich in hits. Any-hit rate of the full collection: about 4.3%.

SMILES	GRIN3A LBD mod	FAS-TE inh	sPLA2-III inh	ADAM17 inh	ADAM10 inh
CC(=O)Nc1ccc(CN2CCN(c3cccc(C(F)(F)F)c3)CC2)cc1	20*	-4	2	1	4
CC(=O)Nc1cccc(C(=O)/C=C/c2ccc(N(C)C)cc2)c1	18*	-11	-23	-1	-9
Oc1[nH]c2ccc(Br)cc2c1N=Nc1ccc(C(F)(F)F)cn1	21*	13	5	-3	-8
COc1c(Cl)cc(Cl)cc1/C=C/C(=O)c1ccc(NC(=O)c2cccs2)cc1	30*	39	-1	0	-3
Oc1ccc(/C=N/Nc2ccnc3cc(Cl)ccc23)cc1O	21*	-32	14	-10	-12
Cc1ccc(Cn2c(=N)n(CC(=O)c3ccccc3)c3ccccc32)cc1	2	64*	-11	1	-11
O=C(CSc1ccc(Cl)cc1)Nc1ccc(NC(=O)c2ccco2)cc1	21*	-5	1	-4	-1
COc1cc(/C=N/NC(=O)c2c(-c3c(Cl)cccc3Cl)noc2C)ccc1OCC(N)=O	-2	-6	3	-2	9
NC(=O)c1cc(-c2csc(NCCc3ccccc3)n2)ccc1O	10*	1	-21	0	-8
CN(c1ccccc1)S(=O)(=O)c1ccc(Cl)c(C(=O)Nc2ccc(-c3nc4ccccc4[nH]3)cc2)c1	19*	42	-2	0	-10
Cc1ccc(CN2CCCCC(NC(=O)c3ccccc3)C2=O)cc1 (configuration not stated)	·	·	-2	-5	-1
CC(=O)c1cccc(CN2CCC(n3nccc3NC(=O)CCc3ccccc3)CC2)c1	15*	1	·	·	·
C/C(=N\Nc1cc(C)nc(-c2ccccc2)n1)c1cccc([N+](=O)[O-])c1	17*	19	0	5	2
N#CCC(=O)Nc1ccc(C(=O)OC(C(=O)Nc2ccc([N+](=O)[O-])cc2Br)c2ccccc2)cc1 (configuration not stated)	12*	33	-41	4	6
N#CCC(=N)N1CCN(c2cccc(Cl)c2)CC1	12*	-6	-5	-1	3
Cc1cccc(OCCNC(=S)NC(=O)c2cncc(Br)c2)c1	10*	15	8	-2	2
N#Cc1ccccc1NC(=O)CN(Cc1ccccc1)Cc1ccccc1	16*	21	-7	1	3
O=C(C1CCCN1S(=O)(=O)c1cccs1)N1CCc2ccccc2C1 (configuration not stated)	·	·	12	-3	-15
COc1ccc(CC(=O)N2CCc3cc(OC)c(OC)cc3C2O)cc1OC (configuration not stated)	10*	-5	-1	-28	-64
O=C1c2ccccc2NC(c2ccc(-c3cccs3)o2)N1O (configuration not stated)	-2	-2	-13	-389	i
Cc1csc(NC(=O)c2ccc(COc3cccc(F)c3)o2)n1	·	·	0	-7	-13
COC(=O)[C@]12C[C@H](CC(=O)N3CCOCC3)C(=O)N(CCc3ccc(OC)c(OC)c3)C1=C[C@H](COCc1ccccc1)O[C@@H]2C	·	·	5	-3	-3
O=[N+]([O-])c1ccc(N/N=C/c2cccc(O)c2O)cc1	35*	32	19	0	4
O=C(CCN1C(=O)c2cccc3cccc(c23)C1=O)NCC1CCCO1 (configuration not stated)	1	-3	3	-103	-294
Cc1cccc(C=NNc2cc(C)c3cccc(C)c3n2)n1	·	·	5	1	-5
SMILES	GRIN3A LBD mod	FAS-TE inh	sPLA2-III inh	ADAM17 inh	ADAM10 inh
COc1ccc(OC)c(S(=O)(=O)N2CCCCC2C(=O)N2CCN(CCO)CC2)c1 (configuration not stated)	·	·	1	-1	-6
CC(C)(C)c1cc(C(=O)N/N=C/c2ccc(F)cc2)n(-c2ccccc2)n1	-2	20	10	-3	-11
O=C(Cn1cc(/C=N/NC(=O)c2cccc3ccccc23)c2ccccc21)Nc1ccc(F)cc1	9	34	-1	0	12
COc1ccc(/C=C/c2nc(-c3ccccc3O)n(-c3ccccc3)n2)cc1	-22	26	-6	-3	-11
COCCn1c(=NC(=O)c2cc(Cl)sc2Cl)sc2cc(S(N)(=O)=O)ccc21	28*	-3	-4	-6	-6
CCC(C)[C@H](NC(=O)N1CCCC1)C(=O)OC (some centres not stated)	2	-7	3	-4	3
COC(=O)c1ccc(N=NN2CCCCCC2)cc1	17*	12	3	-1	-9
C[C@@]12C(=O)Nc3cc(Cl)ccc3C(=O)N1[C@H]1c3cc(Cl)ccc3OC[C@@H]1[C@@H]2c1ccccc1	1	40	7	6	9
O=C(Nn1cnnc1)c1ccc([N+](=O)[O-])cc1Cl	-1	-6	21*	-4	-6
COc1ccc(S[C@]2(C(=O)NCCc3ccccc3)CC(=O)N[C@@H]2c2ccc(OC)cc2)cc1	·	·	-2	7	9
CCCc1nc2ccccc2c(C(=O)OCC(=O)Nc2cccc(S(=O)(=O)N3CCOCC3)c2)c1CC	8	27	-51	17*	32*
CSc1ccc(S(=O)(=O)Nc2ccc(S(=O)(=O)Nc3ccc(C)cc3)cc2)cc1	25*	30	-119	7	10
Cc1ccc2oc(-c3ccc(NC(=O)c4ccc5c(c4)OCO5)cc3)nc2c1	22*	-3	1	-4	-9
COC(=O)c1cc2c(c3c4cc(C)ccc4n(S(=O)(=O)c4cccc(C)c4)c13)C(=O)N(Cc1ccc(C(F)(F)F)cc1)C2	·	·	0	-1	-4
CC(C)(CNC(=S)NCCc1ccccc1)CNC(=S)NCCc1ccccc1	14*	23	-31	5	17
O=[N+]([O-])c1cc(C(F)(F)F)cc([N+](=O)[O-])c1NCCNC(=S)Nc1ccc(Cl)c(Cl)c1	26*	21	2	6	18
Cc1ccccc1NC(=O)c1ccc(N/N=C/c2ccccc2O)c([N+](=O)[O-])c1	-2	-11	13	-3	6
COC(=O)c1ccc2c(c1)N(C)S(=O)(=O)c1cnc(SCC(=O)C(C)(C)C)nc1-2	11*	-1	2	-5	-15
O=C(Nc1ccc(S(=O)(=O)N2CCOCC2)cc1)c1cccc([N+](=O)[O-])c1	9	35	2	-5	6
CSCCC(NC(=O)OCc1ccccc1)C(=O)NC(Cc1c[nH]c2ccccc12)C(=O)O (configuration not stated)	·	·	-12	-7	-7
O=C(Cn1c2c(sc1=O)C1c3ccccc3OCC1CS2)Nc1ccc(Cl)cc1 (configuration not stated)	13*	16	7	-2	1
COc1ccc(NC(=O)c2ccc(N(C)S(C)(=O)=O)cc2)cc1OC	0	-8	0	0	-5
CCOC(=O)C1=CC[C@@H](c2ccccc2)N(S(=O)(=O)c2ccc(C)cc2)[C@H]1/C=C/c1ccccc1	·	16	-9	0	2
O=C(CSc1nc2sc3c(c2c(=O)n1-c1ccc(Cl)cc1)CCC3)Nc1ccc(C(=O)O)cc1	·	·	-2	-6	-13
CCn1c(N2CCC(C)CC2)nc2c1c(=O)n(C)c(=O)n2C	0	1	26*	-4	-8
